# “And” between values parts separate entries of the source, which are not always exact repeats. Equal values may be shown once. Hit rate of the full screen: of about 16,000 compounds, about 5,700 (36%) were called active. Inconclusive results (about 24%) are left out. Some of the results follow. Values without a mark were called inactive. The call rests on the fitted dose curve; in most records, active means well fitted curve in the direction sought with a large enough effect; inconclusive means small, poorly fitted or top-dose-only effect, or effect the other way; inactive means no such curve, though single readings can be large or run the other way.
# Target: Cytochrome P450 1A2 (Homo sapiens) (UniProt P05177)
# Sequence (P05177 whole entry, looked up): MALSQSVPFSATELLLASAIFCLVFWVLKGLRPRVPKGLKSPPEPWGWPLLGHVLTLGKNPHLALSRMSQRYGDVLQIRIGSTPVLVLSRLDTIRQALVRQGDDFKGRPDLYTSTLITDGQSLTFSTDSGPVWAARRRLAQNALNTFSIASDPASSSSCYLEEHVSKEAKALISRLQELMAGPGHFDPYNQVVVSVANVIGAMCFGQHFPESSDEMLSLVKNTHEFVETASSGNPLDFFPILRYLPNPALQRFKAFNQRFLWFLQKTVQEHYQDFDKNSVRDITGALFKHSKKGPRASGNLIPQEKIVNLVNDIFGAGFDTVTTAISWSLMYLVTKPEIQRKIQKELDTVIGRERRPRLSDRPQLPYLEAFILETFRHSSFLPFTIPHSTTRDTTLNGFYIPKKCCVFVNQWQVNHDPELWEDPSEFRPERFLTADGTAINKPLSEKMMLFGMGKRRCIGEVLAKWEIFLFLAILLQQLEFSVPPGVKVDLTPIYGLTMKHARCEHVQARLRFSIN
# Test: Cytochrome panel assay with activity outcomes
# Details: recombinant CYP, pro-luciferin dealkylation, luminescence, p450-cyp1a2; series mostly up to 57.1 µM
# On the % scale 0 is the no-effect control and ±100 the full control effect.
SMILES,AC50,"activity, negative = inhibition"
COc1cccc(NC(=O)c2oc3ccccc3c2NC(C)=O)c1,2.51 µM (active),–
CN(Cc1ccco1)c1nc(-c2cccnc2)nc2ccccc12,0.316 µM (active),–
O=C(N[C@@]1(C(=O)O)C[C@@H]1c1ccccc1)c1ccccc1,–,2.45% [at 11.4 µM]
CCOC(=O)c1ccccc1Oc1c(F)c(F)nc(NCCO)c1F,8.91 µM (active),–
Brc1ccc(-c2csc(N3CCC(c4ccccc4)C3)n2)cc1 (centres undefined),2.51 µM (active),–
FC(F)(F)c1ccccc1-c1ccc2ncnc(N3CCOCC3)c2c1,0.251 µM (active),–
O=C(NCc1ccco1)C(c1ccccc1)N(C(=O)Cc1cccs1)c1ccccc1F (centres undefined),inactive,–
CN(C)CCCNc1cc(O)c2c(c1O)C(=O)c1ccccc1C2=O,–,-23.1% [at 2.29 µM]
CC(=O)Nc1ccc(S(=O)(=O)N=S(C)C)cc1,inactive,–
CCOc1ccc(CNC(=O)C2CC(=O)N(C3CCCC3)C2)cc1OC (centres undefined),inactive,–
CCn1c2ccccc2c2cnc(N=CN(C)C)c(C#N)c21,1.41 µM (active),–
Cc1ccc(NC(=S)c2nc3ccccc3s2)cc1,0.562 µM (active),–
CC(=O)Nc1cc(S(=O)(=O)Nc2ccccc2)c(C)cc1C,inactive,–
Cc1ccccc1C(=O)Oc1ccc(Br)cc1C(=S)N1CCCC1,inactive,–
CN(C)C(=O)c1ccc(-c2ccc3ncnc(Nc4ccccc4)c3c2)cc1,15.8 µM (active),–
CC(Oc1ccccc1)c1ccnn1S(=O)(=O)c1ccccc1 (centres undefined),25.1 µM (active),–
O=[N+]([O-])c1cccnc1NCCNc1ncc(C(F)(F)F)cc1Cl,2 µM (active),–
O=C(NCC(=O)N(c1ccccc1)C(C(=O)NC1CCCC1)c1cccnc1)c1cccs1 (centres undefined),inactive,–
CC(=O)c1ccc(S(=O)(=O)NC(=O)NC2CCCCC2)cc1,–,-6.56% [at 25.6 µM]
COc1ccc(/C=C/C(=O)Nc2cc(C(F)(F)F)ccc2Cl)cc1,0.447 µM (active),–
O=C(C/C=N/OCc1ccc(Cl)cc1Cl)c1ccc(Cl)cc1,2.82 µM (active),–
CC(C)(C)CNC(CO)C12CC3CC(CC(C3)C1)C2 (centres undefined),inactive,–
N#Cc1cccc(NC(=O)N2CCC3(CC2)CCN(C(=O)c2csnn2)CC3)c1,inactive,–
N#CN(CC(N)=O)c1nc(N2CCCCC2)nc(N2CCCCC2)n1,2 µM (active),–
CN1CCN(c2ncc3nc(-c4cc(F)cc(F)c4)c(=O)n(CCc4ccccc4)c3n2)CC1,inactive,–

SMILES,AC50,"activity, negative = inhibition"
CC(=O)N1CCC2(CC1)CCN(c1ccc(-c3ccccc3)cc1)CC2,10 µM (active),–
NC(=O)c1cc[n+](CC2=C(C(=O)O)N3C(=O)[C@@H](NC(=O)[C@H](c4ccccc4)S(=O)(=O)[O-])[C@@H]3SC2)cc1,inactive,–
COc1ccc(C(=O)N2CCC3(CCCN(C)C3)CC2)cc1,inactive,–
CCCCCCCCN1C(=O)N(C)C(N(O)C(=O)NC)C1(C)C (centres undefined),inactive,–
Cc1noc(C)c1C(=O)N1CCC[C@@]2(CCN(C(=O)Nc3cccc(F)c3)C2)C1,inactive,–
COc1ccc(N(CC(=O)NCc2cccc(OC)c2)S(=O)(=O)c2c(C)noc2C)cc1,inactive,–
CCN1C(=O)C2(SC(NC(C)=O)=NN2C(C)=O)c2cc(C)ccc21 (centres undefined),inactive,–
COCCNC(=O)c1cc(-c2cccc(OC)c2)on1,12.6 µM (active),–
Cc1ccc(CCNC(=O)C2CC(c3ccccc3[N+](=O)[O-])=NO2)cc1 (centres undefined),6.31 µM (active),–
Cc1noc(C)c1C(=O)N1CCC[C@@]2(CCN(Cc3nccs3)C2)C1,inactive,–
Cc1cccc(CNc2ccnc(-c3ccc(C(=O)N(C)C)cc3)n2)c1,25.1 µM (active),–
Cc1ccc(C(=O)NC(=S)Nc2cccc3nsnc23)cc1,inactive,–
Cc1csc(NC(=O)Cc2c[nH]c3ccccc23)n1,11.2 µM (active),–
CCOC(=O)CCCNC(=O)c1cncc(Br)c1,12.6 µM (active),–
CN(C)C(=O)c1ccc(-c2cncnc2NCCN2CCOCC2)cc1,inactive,–
COCCNC(=O)Cn1cnc2ccc(S(=O)(=O)N3CCC(C)CC3)cc2c1=O,inactive,–
N#CC(CC(=O)O)=C(c1ccccc1)c1ccccc1,–,-14.5% [at 2.29 µM]
Cc1cc(NC(=O)c2ccc(S(=O)(=O)Nc3ccccc3)cc2)no1,5.01 µM (active),–
CN1CCN(NC(=O)c2ccccc2F)CC1,inactive,–
CCN(CC)C[C@@H](O)CN1CCCCc2nc(C)c(C)cc21,–,-9.64% [at 11.4 µM]
CCOc1ccc(-c2nnc(-c3ccncc3)o2)cc1,2.51 µM (active),–
Cc1ccc([C@@]2(C)CC/C(=N/N=C3\CC[C@](C)(c4ccc(C)c(C)c4)c4cc(C)c(C)cc43)c3cc(C)c(C)cc32)cc1C,–,-12.4% [at 11.4 µM]
COC(=O)C/C=C\[C@H](C)[C@@H](OC)c1ccccc1Br,–,-0.474% [at 11.4 µM]
CSc1ccc(CNc2ccc(C)c(C)c2)cc1,0.891 µM (active),–
FC(F)(F)c1nc(SCc2ccc(Cl)cc2)n[nH]1,–,-18.8% [at 2.29 µM]

SMILES,AC50,"activity, negative = inhibition"
COC(=O)c1sccc1-c1ccc(C(=O)Nc2cccc(Cl)c2)o1,1.41 µM (active),–
CCOc1ccccc1NC(=O)C1=C(C)NC(=O)NC1c1cccc(OC)c1OC (centres undefined),inactive,–
S=C(S)N1CCCC1,12.6 µM (active),–
Cc1cc(C)n(Cc2ccc(NC(=O)c3ccc(COc4ccccc4Br)cc3)cc2)n1,inactive,–
C=CC[C@@H]1C=C[C@@H](O/N=C\C[C@@H]2C=C[C@H](OC(C)=O)[C@H](COC(C)=O)O2)[C@@H](CO)O1,–,-8.91% [at 11.4 µM]
O=C(Cn1nnc(-c2ccccc2)n1)OCc1ccccc1,1.78 µM (active),–
CCOC(=O)C1C(=O)C=C(c2ccc(C)cc2)CC1c1ccco1 (centres undefined),4.47 µM (active),–
CC(C)C(=O)Cc1ccc2ccccc2n1,3.16 µM (active),–
C/C(CCN1CCc2nc(-c3ccccc3)c(-c3ccccc3)cc2C1)=N\O[C@@H](C)c1cn([C@H](CO)Cc2ccccc2)nn1,–,1.6% [at 11.4 µM] and -0.819% [at 11.4 µM]
COc1ccc(C2C(=O)N(C3CCCCCC3)CC(=O)N2Cc2ccccc2)cc1OC (centres undefined),inactive,–
O=C(O)c1c(Cl)c(Cl)c(Cl)c(Cl)c1C(=O)Nc1ccc2cn[nH]c2c1,0.2 µM (active),–
CN(C)C(=O)c1ccc(-c2nccc(NCc3cccs3)n2)cc1,15.8 µM (active),–
O=C(Oc1ccccc1)N1CCC2(CCCN(c3cccc(-c4ccccc4)c3)C2)CC1,inactive,–
COc1ccc(-c2nc3cnc(N4CCN(C)CC4)nc3n(CCc3ccccc3)c2=O)cc1,inactive,–
O=C(NC1CCCC1)c1cnn2c(C(F)(F)F)cc(-c3ccco3)nc12,2.24 µM (active),–
C[C@@H]1c2cccc(O)c2C(O)=C2C(=O)[C@@]3(O)C(O)=C(C(N)=O)C(=O)[C@@H](N(C)C)[C@@H]3[C@@H](O)[C@@H]21,inactive,–
C[C@H](N)C1CCC(C(=O)Nc2ccncc2)CC1 (some centres undefined),inactive,–
CCCc1nnc(NC(=O)CCC(=O)N2CCN(c3ccccn3)CC2)s1,inactive,–
CCOC(=O)/C(C(N)=NCCCO)=C(/O)c1ccccc1,inactive,–
COc1cccc(-c2cncnc2-n2ccnc2)c1,0.1 µM (active),–
CN(C)c1ccc(-c2noc(C3CCN(S(=O)(=O)c4cccc(C(=O)O)c4)CC3)n2)cc1,inactive,–
CCOc1ccc2c(c1)nc(SCC(=O)c1ccc(Br)s1)n2C,2.24 µM (active),–
CC(C)CC1CC(=O)OC1(C)C(=O)CSc1nc2ccccc2s1 (centres undefined),7.08 µM (active),–
Cc1nc(S(=O)(=O)N(C)c2ccccc2)c(C#N)c(C)c1Cl,15.8 µM (active),–
COC(=O)C(C)Sc1nc2c(cnn2-c2ccc(C)cc2)c(=O)[nH]1 (centres undefined),2.51 µM (active),–

SMILES,AC50,"activity, negative = inhibition"
CC(=O)OC[C@@H]1O[C@H](CCO/N=C(\C)CCC(=O)OC[C@@H]2O[C@H](C#Cc3ccccc3)C=C[C@@H]2Oc2ccc(C)cc2)C=C[C@@H]1OC(C)=O,–,-1.59% [at 11.4 µM]
CCOc1cccc(/C(O)=C2/C(=O)C(=O)N(Cc3ccco3)C2c2ccncc2)c1 (centres undefined),25.1 µM (active),–
Cc1ccc(N2C(=O)C(Cl)=C(NCc3ccccc3)C2=O)c(C)c1,11.2 µM (active),–
Cc1noc(C)c1-c1cc(NCc2ccccc2)ncn1,5.01 µM (active),–
O=C1CCC(c2ccccc2)=NN1c1nc2ccccc2s1,0.398 µM (active),–
O=C(/C=C/c1ccco1)NC(=S)Nc1ccc(N2CCOCC2)c(Cl)c1,inactive,–
COc1ccc(-c2noc(N(C)CC(=O)Nc3cccc(C(F)(F)F)c3)n2)cc1,5.01 µM (active),–
Cc1ccc(N(Cc2ccc([N+](=O)[O-])cc2)C(=O)c2ccco2)cc1,12.6 µM (active),–
CN1CCN(C(=O)c2ccc3c(=O)n4c(nc3c2)CCCCC4)CC1,inactive,–
CC1(CCC#N)N=C(SCCC#N)N(c2ccccc2)C1=O (centres undefined),inactive,–
O=C(c1cccc(F)c1)N1CCC[C@@]2(CCN(c3ccccc3)C2)C1,inactive,–
O=c1ccc2c(OCCCCc3ccccc3)c3ccoc3cc2o1,0.501 µM (active),–
Cc1ccccc1-c1nc(N2CCNCC2)c2ccccc2n1,5.01 µM (active),–
O=c1c(-c2cccc(Cl)c2)nc2cncnc2n1Cc1ccccc1Cl,2 µM (active),–
CC(C)C[C@H](NC(=O)[C@@H](O)[C@H](N)Cc1ccccc1)C(=O)O,inactive,–
CN(C)Cc1ccccc1-c1nccc(Nc2ccc(F)cc2)n1,3.16 µM (active),–
c1ccc(-c2noc(CSc3nnnn3C3CCCCC3)n2)cc1,2.24 µM (active),–
O=C1Nc2ccc(F)cc2C12SCCS2,15.8 µM (active),–
CC(C)CC(c1nnnn1C(C)C)N1CCN(c2ccccc2)CC1 (centres undefined),inactive,–
Cc1ccc(OCC(O)CNC(=O)c2ccccc2C(=O)O)cc1 (centres undefined),14.1 µM (active),–
COc1ccccc1CN1CCCC2(CCN(C(=O)c3cnccn3)CC2)C1,inactive,–
O=S(Cc1cc(Oc2ccccc2)nc(-c2ccccc2)n1)c1ccccc1 (centres undefined),2.82 µM (active),–
O=C(O)CCCc1ccc2ccc3ccccc3c2c1,2 µM (active),–
CCC1CC(CSc2ncn[nH]2)OC1=O (centres undefined),inactive,–

# — PubChem BioAssay AID1851 (National Center for Advancing Translational Sciences (NCATS), 2009)
